# Measured values: publication PMC7862700, “An all-to-all approach to the identification of sequence-specific readers for epigenetic DNA modifications on cytosine”
# Key:
# Assay in all cases: DAPPL (digital affinity profiling via proximity ligation, sequencing); 10 mM Tris-HCl pH 7.5, 50 mM NaCl, 1 mM DTT, 4% glycerol, room temperature, 30 min; GST-TFs on glutathione beads, 16-mer random dsDNA library, 0.1% formaldehyde crosslink after washing; high values mean tight binding
# Conditions in all cases: protein: recombinant; tags: N-terminal GST; dsDNA, one strand shown
# FLI1 = molecular target: T1, FLI1 (Homo sapiens, UniProt Q01543 1-452)
# T1 sequence: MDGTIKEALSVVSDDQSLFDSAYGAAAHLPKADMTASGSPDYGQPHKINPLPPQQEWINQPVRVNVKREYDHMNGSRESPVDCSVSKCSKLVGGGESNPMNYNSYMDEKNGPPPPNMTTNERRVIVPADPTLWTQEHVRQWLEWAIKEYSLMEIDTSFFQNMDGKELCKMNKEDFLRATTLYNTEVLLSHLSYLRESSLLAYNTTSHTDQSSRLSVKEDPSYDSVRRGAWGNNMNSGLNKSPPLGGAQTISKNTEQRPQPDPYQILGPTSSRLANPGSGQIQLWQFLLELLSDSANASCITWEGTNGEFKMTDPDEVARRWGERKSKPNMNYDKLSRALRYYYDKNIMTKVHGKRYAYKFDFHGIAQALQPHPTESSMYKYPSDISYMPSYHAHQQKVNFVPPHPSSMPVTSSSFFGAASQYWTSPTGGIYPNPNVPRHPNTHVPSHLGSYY
# Procedure, shortened: (§1)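 Each value of binding signal is a hexamer's read frequency for a factor divided by the same hexamer's frequency in the tag-only sample. Barcoded, bead-captured GST fusions of human transcription factors made in yeast were pooled with that sample and incubated with 200 nmole of a random double-stranded 16-mer DNA library in Tris/NaCl/DTT/glycerol buffer at room temperature for 30 min. Washing, 0.1% formaldehyde crosslinking, proximity ligation, PCR and Illumina NextSeq500 sequencing followed.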
# ELK1 = molecular target: T2, ELK1 (Homo sapiens, UniProt P19419 1-428)
# T2 sequence: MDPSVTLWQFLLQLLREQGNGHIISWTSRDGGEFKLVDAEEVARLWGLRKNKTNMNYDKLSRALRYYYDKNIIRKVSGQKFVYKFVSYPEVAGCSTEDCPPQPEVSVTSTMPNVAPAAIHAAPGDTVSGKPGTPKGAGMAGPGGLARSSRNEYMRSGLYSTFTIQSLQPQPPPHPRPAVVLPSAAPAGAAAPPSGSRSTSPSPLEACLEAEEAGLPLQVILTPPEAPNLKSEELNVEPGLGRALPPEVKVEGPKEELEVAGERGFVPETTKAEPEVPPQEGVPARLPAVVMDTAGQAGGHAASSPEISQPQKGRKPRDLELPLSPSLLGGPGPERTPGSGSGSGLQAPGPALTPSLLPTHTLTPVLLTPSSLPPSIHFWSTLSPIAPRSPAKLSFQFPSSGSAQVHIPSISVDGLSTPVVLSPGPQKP
# Procedure, shortened: as §1
# GABPA = molecular target: T3, GABPA (Homo sapiens, UniProt Q06546 1-454)
# T3 sequence: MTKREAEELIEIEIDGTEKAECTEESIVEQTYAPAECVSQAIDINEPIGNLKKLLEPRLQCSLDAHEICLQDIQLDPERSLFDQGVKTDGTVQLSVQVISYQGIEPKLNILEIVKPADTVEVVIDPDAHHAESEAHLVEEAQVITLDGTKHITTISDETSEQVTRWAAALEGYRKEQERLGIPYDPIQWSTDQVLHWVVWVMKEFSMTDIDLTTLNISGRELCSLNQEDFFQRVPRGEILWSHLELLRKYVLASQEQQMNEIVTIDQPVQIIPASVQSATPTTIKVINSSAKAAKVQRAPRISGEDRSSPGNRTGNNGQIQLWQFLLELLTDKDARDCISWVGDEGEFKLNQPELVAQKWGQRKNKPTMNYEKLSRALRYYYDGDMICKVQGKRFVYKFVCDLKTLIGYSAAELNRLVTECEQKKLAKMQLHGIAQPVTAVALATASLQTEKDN
# Procedure, shortened: as §1
# ERG = molecular target: T4, ERG (Homo sapiens, UniProt P11308 1-479)
# T4 sequence: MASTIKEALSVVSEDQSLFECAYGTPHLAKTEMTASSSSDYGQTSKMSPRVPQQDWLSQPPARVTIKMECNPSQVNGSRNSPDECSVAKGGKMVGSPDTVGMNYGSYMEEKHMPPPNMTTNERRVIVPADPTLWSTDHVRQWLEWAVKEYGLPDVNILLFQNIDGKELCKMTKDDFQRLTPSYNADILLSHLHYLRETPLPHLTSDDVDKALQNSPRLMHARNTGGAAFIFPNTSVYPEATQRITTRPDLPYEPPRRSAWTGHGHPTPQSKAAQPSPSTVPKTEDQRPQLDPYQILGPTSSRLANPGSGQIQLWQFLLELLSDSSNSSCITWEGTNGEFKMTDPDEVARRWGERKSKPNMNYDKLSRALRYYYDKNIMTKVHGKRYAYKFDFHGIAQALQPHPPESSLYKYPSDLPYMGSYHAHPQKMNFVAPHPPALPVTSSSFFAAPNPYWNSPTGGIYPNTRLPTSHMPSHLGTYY
# Procedure, shortened: as §1
# ELF1 = ELF1 (Homo sapiens, UniProt P32519 1-619)
# Procedure, shortened: as §1
# EHF = molecular target: T5, EHF (Homo sapiens, UniProt Q9NZC4 1-300)
# T5 sequence: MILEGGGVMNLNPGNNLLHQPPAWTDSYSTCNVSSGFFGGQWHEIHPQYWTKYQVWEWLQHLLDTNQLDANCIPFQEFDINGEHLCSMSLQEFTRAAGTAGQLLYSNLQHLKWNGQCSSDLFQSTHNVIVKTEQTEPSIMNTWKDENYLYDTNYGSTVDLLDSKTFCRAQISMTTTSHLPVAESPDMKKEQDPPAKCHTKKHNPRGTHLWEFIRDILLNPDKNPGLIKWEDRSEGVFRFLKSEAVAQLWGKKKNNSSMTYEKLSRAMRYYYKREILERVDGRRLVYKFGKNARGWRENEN
# Procedure, shortened: as §1
# SPI1 = SPI1 (Homo sapiens, UniProt P17947 1-270)
# Procedure, shortened: as §1
# SPIB = SPIB (Homo sapiens, UniProt Q01892 1-262)
# Procedure, shortened: as §1
# ELK3 = molecular target: T6, ELK3 (Homo sapiens, UniProt P41970 1-407)
# T6 sequence: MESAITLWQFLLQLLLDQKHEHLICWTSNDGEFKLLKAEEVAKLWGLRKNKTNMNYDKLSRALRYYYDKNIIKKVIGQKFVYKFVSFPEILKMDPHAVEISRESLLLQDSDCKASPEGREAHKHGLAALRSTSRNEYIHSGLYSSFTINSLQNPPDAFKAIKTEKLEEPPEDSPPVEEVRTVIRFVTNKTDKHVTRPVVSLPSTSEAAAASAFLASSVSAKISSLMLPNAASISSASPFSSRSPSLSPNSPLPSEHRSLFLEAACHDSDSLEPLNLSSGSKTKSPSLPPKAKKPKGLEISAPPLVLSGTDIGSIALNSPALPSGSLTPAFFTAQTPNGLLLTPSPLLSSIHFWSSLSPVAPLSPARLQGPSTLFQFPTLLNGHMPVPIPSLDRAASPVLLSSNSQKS
# Procedure, shortened: as §1
# SPIB, sequence (Q01892 whole entry): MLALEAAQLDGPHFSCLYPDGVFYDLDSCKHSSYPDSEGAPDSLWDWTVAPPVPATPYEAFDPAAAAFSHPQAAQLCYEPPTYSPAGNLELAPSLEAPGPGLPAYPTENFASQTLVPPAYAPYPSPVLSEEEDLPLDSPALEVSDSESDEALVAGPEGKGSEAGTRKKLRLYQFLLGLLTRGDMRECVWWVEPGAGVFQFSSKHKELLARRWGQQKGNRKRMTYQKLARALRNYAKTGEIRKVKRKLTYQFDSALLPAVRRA
# ELF1, sequence (P32519 whole entry): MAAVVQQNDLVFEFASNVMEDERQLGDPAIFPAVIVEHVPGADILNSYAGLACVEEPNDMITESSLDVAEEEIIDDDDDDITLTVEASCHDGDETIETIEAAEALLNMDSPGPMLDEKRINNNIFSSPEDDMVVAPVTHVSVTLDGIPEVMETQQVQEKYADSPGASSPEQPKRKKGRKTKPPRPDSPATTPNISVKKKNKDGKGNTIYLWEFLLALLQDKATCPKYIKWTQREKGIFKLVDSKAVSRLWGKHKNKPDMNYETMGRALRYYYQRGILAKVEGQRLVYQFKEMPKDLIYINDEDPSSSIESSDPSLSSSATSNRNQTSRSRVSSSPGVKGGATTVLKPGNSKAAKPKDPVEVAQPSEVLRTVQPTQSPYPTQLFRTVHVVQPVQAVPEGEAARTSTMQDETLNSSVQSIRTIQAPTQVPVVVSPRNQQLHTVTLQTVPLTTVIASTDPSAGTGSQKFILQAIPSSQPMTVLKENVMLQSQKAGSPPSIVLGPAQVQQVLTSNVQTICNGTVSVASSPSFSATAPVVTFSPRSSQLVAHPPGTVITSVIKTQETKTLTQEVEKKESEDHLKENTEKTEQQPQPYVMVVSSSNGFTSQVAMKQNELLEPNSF
Sequence,binding signal (FLI1),binding signal (ELK1),binding signal (GABPA),binding signal (ERG),binding signal (ELF1),binding signal (EHF),binding signal (SPI1),binding signal (SPIB),binding signal (ELK3)
CTCATC,"1.5 fold enrichment (6-mer frequency, TF over GST control)","1.36 fold enrichment (6-mer frequency, TF over GST control)","1.41 fold enrichment (6-mer frequency, TF over GST control)","1.34 fold enrichment (6-mer frequency, TF over GST control)","1.35 fold enrichment (6-mer frequency, TF over GST control)","1.35 fold enrichment (6-mer frequency, TF over GST control)","1.21 fold enrichment (6-mer frequency, TF over GST control)","1.41 fold enrichment (6-mer frequency, TF over GST control)","1.47 fold enrichment (6-mer frequency, TF over GST control)"
GCCGAC,"1.19 fold enrichment (6-mer frequency, TF over GST control)","1.23 fold enrichment (6-mer frequency, TF over GST control)","1.21 fold enrichment (6-mer frequency, TF over GST control)","1.17 fold enrichment (6-mer frequency, TF over GST control)","1.1 fold enrichment (6-mer frequency, TF over GST control)","1.05 fold enrichment (6-mer frequency, TF over GST control)","1.05 fold enrichment (6-mer frequency, TF over GST control)","1.18 fold enrichment (6-mer frequency, TF over GST control)","1.15 fold enrichment (6-mer frequency, TF over GST control)"
GAAGTA,"1.88 fold enrichment (6-mer frequency, TF over GST control)","2.23 fold enrichment (6-mer frequency, TF over GST control)","1.68 fold enrichment (6-mer frequency, TF over GST control)","2.03 fold enrichment (6-mer frequency, TF over GST control)","1.84 fold enrichment (6-mer frequency, TF over GST control)","2.13 fold enrichment (6-mer frequency, TF over GST control)","2.32 fold enrichment (6-mer frequency, TF over GST control)","1.95 fold enrichment (6-mer frequency, TF over GST control)","2.1 fold enrichment (6-mer frequency, TF over GST control)"
ATACTA,"1.16 fold enrichment (6-mer frequency, TF over GST control)","1.11 fold enrichment (6-mer frequency, TF over GST control)","1.25 fold enrichment (6-mer frequency, TF over GST control)","1.17 fold enrichment (6-mer frequency, TF over GST control)","1.21 fold enrichment (6-mer frequency, TF over GST control)","1.22 fold enrichment (6-mer frequency, TF over GST control)","1.13 fold enrichment (6-mer frequency, TF over GST control)","1.22 fold enrichment (6-mer frequency, TF over GST control)","1.06 fold enrichment (6-mer frequency, TF over GST control)"
AGTATC,"1.09 fold enrichment (6-mer frequency, TF over GST control)","1.13 fold enrichment (6-mer frequency, TF over GST control)","1.11 fold enrichment (6-mer frequency, TF over GST control)","1.08 fold enrichment (6-mer frequency, TF over GST control)","1.13 fold enrichment (6-mer frequency, TF over GST control)","1.19 fold enrichment (6-mer frequency, TF over GST control)","1.13 fold enrichment (6-mer frequency, TF over GST control)","1.2 fold enrichment (6-mer frequency, TF over GST control)","1.17 fold enrichment (6-mer frequency, TF over GST control)"
CGTACC,"1.24 fold enrichment (6-mer frequency, TF over GST control)","1.15 fold enrichment (6-mer frequency, TF over GST control)","1.18 fold enrichment (6-mer frequency, TF over GST control)","1.12 fold enrichment (6-mer frequency, TF over GST control)","1.15 fold enrichment (6-mer frequency, TF over GST control)","1.15 fold enrichment (6-mer frequency, TF over GST control)","1.14 fold enrichment (6-mer frequency, TF over GST control)","1.12 fold enrichment (6-mer frequency, TF over GST control)","1.21 fold enrichment (6-mer frequency, TF over GST control)"
ACTGCC,"1.47 fold enrichment (6-mer frequency, TF over GST control)","1.44 fold enrichment (6-mer frequency, TF over GST control)","1.44 fold enrichment (6-mer frequency, TF over GST control)","1.44 fold enrichment (6-mer frequency, TF over GST control)","1.42 fold enrichment (6-mer frequency, TF over GST control)","1.46 fold enrichment (6-mer frequency, TF over GST control)","1.48 fold enrichment (6-mer frequency, TF over GST control)","1.41 fold enrichment (6-mer frequency, TF over GST control)","1.3 fold enrichment (6-mer frequency, TF over GST control)"
